In PubChem BioAssay one finds composite z-score and z-score data, which are given here for 9 molecules.

Calls of active or inactive are those of the source.

In assay [1] the test system is Wnt5a (protein binding on small-molecule microarray). The experiment in a line: small molecules binding Wnt5a protein – biophysical, small-molecule microarray, 635/667 nm fluorescence, primary screen (AID 1142).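 Note: fluorescence read at 667 nm with signal to noise per printed feature.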 Conditions: 635 nm fluorescence, higher = more signal.
Assay [2] is described as follows: ATP-based viability of Huh7 replicon cells – cell-based, CellTiter-Glo luminescence, basal, 48 h, cytotoxicity control for HCV replication inhibitor project, primary screen (AID 1143).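 Note: Huh7 hepatoma cells carrying a hepatitis C replication reporter with no stimulus; test concentration not given here.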 The conditions noted are these: higher = more signal, called active from +8 up or from −8 down. Background: Replicon systems follow genome replication, usually without infectious particles.

Assay [3] can be described thus: basal CRE-LacZ reporter activity in PC12 – cell-based, unstimulated, primary screen (AID 1145). The conditions noted are these: no forskolin, luminescence, 4.5 h, higher = more signal, called active from +8 up or from −8 down.
Assay [4] is described as follows: forskolin-driven CRE-LacZ activity in PC12 – cell-based, CRE-LacZ reporter, forskolin-stimulated, primary screen (AID 1146).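 Note: PC12 cells with 6xCRE LacZ reporter stimulated by forskolin 10 µM; beta-galactosidase reporter signal reflecting CREB driven transcription.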 Conditions: luminescence, 4.5 h, higher = more signal, called active from +8 up or from −8 down.
Assay [5] deals with Streptavidin (Streptomyces avidinii) (UniProt P22629). Put plainly: compounds binding control protein streptavidin – biophysical, small-molecule microarray, 635/667 nm fluorescence, artefact control for SMM compound annotation, primary screen (AID 1147).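 Note: signal reflects streptavidin binding to arrayed compounds as a control protein.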 Conditions: higher = more signal.
A short description of assay [6]: probe aInhba binding on compound microarray – biochemical, small-molecule microarray, 635/667 nm fluorescence, primary screen (AID 1148).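 Note: score merges 667nm spot fluorescence with signal-to-noise for antibody binding to printed compounds.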 The conditions noted are these: higher = more signal.
In assay [7] the target is Torsin-1A (Homo sapiens) (UniProt O14656). The experiment in a line: TOR1A wild-type binding on microarray – cell lysate, small-molecule microarray, lysate, 635/667 nm, primary screen (AID 1149). Conditions: COS7 hTOR1A-WT lysate, 635 nm fluorescence, higher = more signal.
Assay [8] shares this target. The experiment in a line: torsin A mutant lysate binding on microarrays – cell lysate, small-molecule microarray, COS7 lysate, 635/667 nm fluorescence, primary screen (AID 1150).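 Note: score pools 667 nm emission and signal to noise measuring lysate protein binding.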 The conditions noted are these: COS7 hTOR1A mutant lysate, 635 nm fluorescence, higher = more signal.
The subject of assay [9] is Sonic hedgehog protein (Shh). Put plainly: Sonic hedgehog microarray binding compounds – biochemical, small-molecule microarray, 635/667 nm fluorescence, primary screen (AID 1151).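 Note: Shh protein binding to compounds spotted on small-molecule microarray slides; score combines spot fluorescence intensity with signal-to-noise across triplicate slides.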 The conditions noted are these: 635 nm fluorescence, higher = more signal.
Assay [10] is described as follows: optical density shifts of acrAB sulA E. coli – strain DRC41, OD650, 48 h, E. coli filamentation inducer project, primary screen (AID 1152).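 Note: E. coli MC1000 strain DRC41 lacking acrAB efflux pump and sulA.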 Conditions: higher = more signal, called active from +8 up or from −8 down.
Assay [11] can be described thus: probe aLefty1 binding on compound microarray – biochemical, small-molecule microarray, 635/667 nm fluorescence, primary screen (AID 1153).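 Note: score merges spot fluorescence with signal-to-noise ratio from the scanned slide images.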 Conditions: higher = more signal.
A short description of assay [12]: plasmodial surface anion channel blockers, osmotic lysis – cell-based, P. falciparum Indochina, OD700, 1 h, primary screen (AID 1154). Conditions: P. falciparum Indochina infected RBC osmotic lysis, higher = more signal, called active from +8 up or from −8 down.
The nature of assay [13]: plasmodial surface anion channel blockers, osmotic lysis – cell-based, P. falciparum Indochina, OD700, 2 h, primary screen (AID 1155).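 Note: lysis reports solute entry through the parasite surface anion channel PSAC.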 The conditions noted are these: P. falciparum Indochina infected erythrocytes, higher = more signal, called active from +8 up or from −8 down.
Assay [14] is described as follows: changes in parasitized red cell lysis, either direction – P. falciparum Indochina, OD700, 3 h, PSAC antagonist project, primary screen (AID 1156). Conditions: P. falciparum-infected erythrocytes, osmotic lysis, higher = more signal, called active from +8 up or from −8 down.
A short description of assay [15]: plasmodial surface anion channel blockers, osmotic lysis – cell-based, P. falciparum Indochina, OD700, 18 h, primary screen (AID 1157). The conditions noted are these: P. falciparum Indochina infected erythrocytes, osmotic lysis OD700, 18 h; higher = more signal, called active from +8 up or from −8 down.
Assay [16] in a line: S6 kinase pathway phospho-S6 level changes – cell-based, A549, cytoblot, luminescence, serum-stimulated, primary screen (AID 1158).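 Note: serum-stimulated A549 lung adenocarcinoma cells; signal is phosphorylated S6 detected by cytoblot immunostaining with HRP secondary.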 The conditions noted are these: 5 h, higher = more signal.
Assay [17] deals with NADPH oxidase 2 (Homo sapiens) (UniProt P04839). The experiment in a line: compounds shifting NOX2 Amplex Red fluorescence – cell-based, HEK293-NOX2, PMA-stimulated, NOX inhibitor project, primary screen (AID 1159). Note: test concentration not given here. The conditions noted are these: 45 min, higher = more signal, called active from +8 up or from −8 down.
The target of assay [18] is NADPH oxidase 4 (Homo sapiens) (UniProt Q9NPH5). Put plainly: compounds shifting NOX4 Amplex Red fluorescence – cell-based, HEK293-NOX4, tetracycline-induced, NOX inhibitor project, primary screen (AID 1160). Conditions: HEK293-NOX4, Amplex Red H2O2 fluorescence, 45 min; higher = more signal, called active from +8 up or from −8 down.
In assay [19] the target is NADPH oxidase 5 (Homo sapiens) (UniProt Q96PH1). The experiment in a line: compounds shifting NOX5 Amplex Red fluorescence – cell-based, HEK293-NOX5, NOX inhibitor project, primary screen (AID 1161). Conditions: HEK293-NOX5, ionomycin, 45 min, higher = more signal.
Chain of NADPH oxidase 5 (Homo sapiens) (Q96PH1 whole entry, looked up): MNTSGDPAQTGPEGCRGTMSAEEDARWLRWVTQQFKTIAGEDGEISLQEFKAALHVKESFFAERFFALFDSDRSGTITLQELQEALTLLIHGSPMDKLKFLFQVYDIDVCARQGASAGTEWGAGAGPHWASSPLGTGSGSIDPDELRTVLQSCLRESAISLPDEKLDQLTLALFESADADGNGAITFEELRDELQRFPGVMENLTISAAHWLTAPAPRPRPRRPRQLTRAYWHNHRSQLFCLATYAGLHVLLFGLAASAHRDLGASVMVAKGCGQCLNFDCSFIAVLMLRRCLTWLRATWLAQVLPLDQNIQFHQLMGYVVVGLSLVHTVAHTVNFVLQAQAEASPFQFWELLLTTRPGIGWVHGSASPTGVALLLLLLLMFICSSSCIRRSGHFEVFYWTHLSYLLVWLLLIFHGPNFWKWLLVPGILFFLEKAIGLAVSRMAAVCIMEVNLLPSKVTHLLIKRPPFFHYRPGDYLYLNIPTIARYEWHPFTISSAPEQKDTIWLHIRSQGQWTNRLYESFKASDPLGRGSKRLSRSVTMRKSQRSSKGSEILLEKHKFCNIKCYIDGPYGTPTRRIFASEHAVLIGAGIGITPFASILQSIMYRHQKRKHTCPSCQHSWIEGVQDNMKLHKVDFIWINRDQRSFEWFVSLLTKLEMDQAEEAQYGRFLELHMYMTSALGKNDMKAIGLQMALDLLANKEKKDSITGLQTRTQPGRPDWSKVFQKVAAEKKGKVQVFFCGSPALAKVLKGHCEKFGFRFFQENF

Chain of Torsin-1A (Homo sapiens) (O14656 whole entry, looked up): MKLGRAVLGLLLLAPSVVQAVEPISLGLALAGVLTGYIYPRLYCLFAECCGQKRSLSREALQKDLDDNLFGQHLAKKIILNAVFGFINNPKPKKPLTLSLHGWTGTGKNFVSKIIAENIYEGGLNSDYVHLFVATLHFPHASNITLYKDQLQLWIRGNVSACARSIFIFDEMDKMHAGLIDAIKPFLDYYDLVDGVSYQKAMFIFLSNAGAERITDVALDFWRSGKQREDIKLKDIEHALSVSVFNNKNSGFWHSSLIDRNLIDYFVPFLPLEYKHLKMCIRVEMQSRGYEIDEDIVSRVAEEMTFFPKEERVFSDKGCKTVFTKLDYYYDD
Chain of NADPH oxidase 2 (Homo sapiens) (P04839 whole entry, looked up): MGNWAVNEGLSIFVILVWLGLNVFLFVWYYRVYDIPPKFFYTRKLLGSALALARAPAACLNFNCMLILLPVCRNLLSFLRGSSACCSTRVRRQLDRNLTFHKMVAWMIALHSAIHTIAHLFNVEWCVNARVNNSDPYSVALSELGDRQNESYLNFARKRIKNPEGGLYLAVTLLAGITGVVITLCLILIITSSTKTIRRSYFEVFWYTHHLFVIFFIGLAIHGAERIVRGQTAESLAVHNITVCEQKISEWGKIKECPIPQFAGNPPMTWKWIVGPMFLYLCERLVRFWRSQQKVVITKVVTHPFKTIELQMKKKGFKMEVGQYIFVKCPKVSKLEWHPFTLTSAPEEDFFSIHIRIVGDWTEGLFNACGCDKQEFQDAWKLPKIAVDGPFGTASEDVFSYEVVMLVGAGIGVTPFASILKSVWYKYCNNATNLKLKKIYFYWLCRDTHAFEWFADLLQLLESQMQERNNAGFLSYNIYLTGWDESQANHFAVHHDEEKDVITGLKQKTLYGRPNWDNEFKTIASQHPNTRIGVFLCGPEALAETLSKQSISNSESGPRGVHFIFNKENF
Chain of NADPH oxidase 4 (Homo sapiens) (Q9NPH5 whole entry, looked up): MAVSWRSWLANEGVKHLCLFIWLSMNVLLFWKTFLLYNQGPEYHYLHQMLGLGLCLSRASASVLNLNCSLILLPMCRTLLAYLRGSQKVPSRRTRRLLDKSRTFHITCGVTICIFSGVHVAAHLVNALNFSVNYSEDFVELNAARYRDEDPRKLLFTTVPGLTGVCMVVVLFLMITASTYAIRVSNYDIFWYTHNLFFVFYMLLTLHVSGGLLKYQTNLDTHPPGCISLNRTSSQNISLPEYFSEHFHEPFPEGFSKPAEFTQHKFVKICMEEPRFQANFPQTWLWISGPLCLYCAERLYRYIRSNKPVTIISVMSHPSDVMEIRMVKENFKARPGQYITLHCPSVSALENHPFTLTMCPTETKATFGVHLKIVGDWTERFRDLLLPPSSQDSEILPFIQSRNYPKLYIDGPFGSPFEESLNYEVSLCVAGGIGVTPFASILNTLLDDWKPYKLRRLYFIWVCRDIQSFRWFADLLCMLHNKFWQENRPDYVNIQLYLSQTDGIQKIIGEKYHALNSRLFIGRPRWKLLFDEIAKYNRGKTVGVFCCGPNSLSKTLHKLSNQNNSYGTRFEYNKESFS
Chain of Streptavidin (Streptomyces avidinii) (P22629 whole entry, looked up): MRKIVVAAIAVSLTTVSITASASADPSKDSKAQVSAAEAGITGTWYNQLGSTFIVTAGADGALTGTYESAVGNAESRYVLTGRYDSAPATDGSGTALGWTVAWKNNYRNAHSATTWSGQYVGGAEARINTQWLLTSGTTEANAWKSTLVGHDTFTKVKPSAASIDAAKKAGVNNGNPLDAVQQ

`O=C1c2ccccc2[C@](Cc2ccccc2I)(C(=O)O)[C@H](c2ccc(CO)cc2)N1C1CCCCC1`: the composite z-score in assay [1] was 0.818; in [5] it was 0.947; in [6] it was 0.0676; in the assay with Torsin-1A (Homo sapiens) [7], 0.0702; with Torsin-1A (Homo sapiens) [8] it was 0.76; in assay [9], 0.636. Also, the composite z-score in assay [11] is 0.138. The z-score was -4.42 (inactive) in assay [2]; 0.001 (inactive) in [3]; -0.298 (inactive) in assay [4]; 2.84 (inactive) in [10]; 3.72 (inactive) in assay [12]; 0.525 (inactive) in [13]. Also, the z-score is 0.974 (inactive) in [14]; -0.339 (inactive) in assay [15]; 2.86 in assay [16]; 1.06 (inactive) in assay [17]; -0.737 (inactive) in [18]; -0.473 in assay [19].

Regarding `COCCOC(=O)N1C(=O)[C@@]2(c3cc(C#CC4(O)CCCCCC4)ccc31)[C@H](C(=O)N1CCCCCCC1)[C@H]1C(=O)O[C@H](c3ccccc3)[C@H](c3ccccc3)N1[C@@H]2c1ccc(O)cc1`, the composite z-score came to 0.464 in [1]; 1.16 in assay [5]; 1.01 in assay [6]; 1.27 with Torsin-1A (Homo sapiens) [7]; 0.889 with Torsin-1A (Homo sapiens) [8]; 1.68 in assay [9]. Also, the composite z-score in [11] was found to be 2.25. Moreover, the z-score in assay [2] was -4.34 (inactive); in assay [3], -0.211 (inactive); in assay [4] it was -1.68 (inactive); in [10], 1.13 (inactive); in assay [12], 0.908 (inactive); in assay [13], 0.128 (inactive). In addition, the z-score in assay [14] is -0.373 (inactive); in [15], -0.763 (inactive); in assay [16], 1.49; in [17], 1.5 (inactive); in [18], 0.372 (inactive); in assay [19] it was 2.35.

For `CC(C)(C)OC(=O)CC[C@@]1(C(=O)NCc2ccccc2)N=C(c2ccc(OCCCO)cc2)O[C@@H]1c1ccccc1`, the composite z-score in assay [1] was 0.337; in assay [5], 1.41; in [6], 0.346; with Torsin-1A (Homo sapiens) [7], 0.461; with Torsin-1A (Homo sapiens) [8], 1.04; in assay [9], -0.282. This molecule gave a composite z-score in [11] of 0.736. Moreover, the z-score in assay [2] is -4.58 (inactive); in [3] it was 0.573 (inactive); in assay [4], -2.42 (inactive); in [10], 1.9 (inactive); in assay [12], 23.9 (active); in [13], 11.3 (active). The z-score is 1.61 (inactive) in assay [14]; 1.7 (inactive) in [15]; 3.43 in [16]; -1.25 (inactive) in assay [17]; 0.596 (inactive) in [18]; -0.58 in [19].

With `CC(C)N1CC=CC23O[C@@H]4/C=C\CCCOC(=O)C4[C@H]2C(=O)N(CCCCCO)[C@@H]3C1=O` (stereo partly specified), the composite z-score was -0.22 in assay [1]; -1.52 in assay [5]; -0.244 in assay [6]; 1.5 with Torsin-1A (Homo sapiens) [7]; 1.58 with Torsin-1A (Homo sapiens) [8]; -0.641 in assay [9]. In [11], this molecule came in with a composite z-score of -0.285. In addition, the z-score in assay [2] is -0.143 (inactive); in [3] it was 0.0564 (inactive); in [4], 0.392 (inactive); in assay [10], 1.57 (inactive); in assay [12], -0.455 (inactive); in assay [13], 0.0907 (inactive). Besides, the z-score was 0.658 (inactive) in assay [14]; -0.258 (inactive) in assay [15]; 0.946 in [16]; 0.845 (inactive) in [17]; -0.00488 (inactive) in assay [18]; 1.7 in assay [19].

Consider `CC(C)[Si]1(C(C)C)OCc2cc(C3CC3)nc(-c3ccccc3)c21`, for which the composite z-score in [1] is -0.125; in [5], -0.0842; in assay [6], -0.108; with Torsin-1A (Homo sapiens) [7] it was 0.188; with Torsin-1A (Homo sapiens) [8], 0.127; in assay [9] it was 0.545. This molecule also registered a composite z-score in [11] of -0.0573. Further, the z-score is -1.63 (inactive) in assay [2]; 0.339 (inactive) in [3]; -1.08 (inactive) in assay [4]; 2.37 (inactive) in [10]; 2.84 (inactive) in assay [12]; 0.201 (inactive) in assay [13]. The z-score in assay [14] is 0.531 (inactive); in assay [15], -0.15 (inactive); in assay [16], 1.34; in assay [17], 1.86 (inactive); in assay [18], 1.06 (inactive); in assay [19], -1.28.

With `COc1ccc(CCNC(=O)[C@@]2(c3ccc([N+](=O)[O-])cc3)CC(=O)N(C(C)C)[C@@H]2c2ccc(CO)cc2)cc1`, the composite z-score is -0.326 in assay [1]; -0.698 in assay [5]; -0.255 in assay [6]; -1.09 with Torsin-1A (Homo sapiens) [7]; -0.87 in the assay with Torsin-1A (Homo sapiens) [8]; -0.775 in assay [9]. In assay [11], this molecule yielded a composite z-score of -0.0353. Further, the z-score in assay [2] is -3.13 (inactive); in assay [3] it was 0.0909 (inactive); in [4], -1.25 (inactive); in assay [10], 1.6 (inactive); in assay [12], 4.07 (inactive); in assay [13], 0.208 (inactive). For the same molecule, the z-score in assay [14] was 1.44 (inactive); in assay [15], 0.621 (inactive); in assay [16], 0.54; in [17] it was 0.891 (inactive); in assay [18] it was 0.433 (inactive); in [19], 0.24.

For the molecule `CO[C@@H]1COC(=O)[C@H](C)NC(=O)CC=C[C@@H](C)[C@H](NS(=O)(=O)c2ccc(C)cc2)COC(=O)CC=C[C@@H]1C`, the composite z-score in assay [1] is 0.0543; in assay [5], -0.193; in [6], -0.145; with Torsin-1A (Homo sapiens) [7], 0.56; with Torsin-1A (Homo sapiens) [8] it was 0.252; in assay [9], 0.0208. Besides, in assay [11], the composite z-score is -0.15. The z-score in assay [2] was 0.189 (inactive); in [3], -0.0234 (inactive); in assay [4], -0.445 (inactive); in [10] it was 0.117 (inactive); in assay [12], -0.697 (inactive); in [13], -0.207 (inactive). For the same molecule, the z-score is 0.0724 (inactive) in assay [14]; -0.0387 (inactive) in [15]; 0.225 in [16]; 0.564 (inactive) in assay [17]; 0.661 (inactive) in assay [18]; 0.661 in assay [19].

On to `CO[C@]12C=C(Br)[C@@H](C[C@@H]1c1ccccc1)[C@@]1(CO1)C2=O`, for which the composite z-score is -0.002 in assay [1]; 0.4 in assay [5]; -0.0221 in [6]; 0.271 in the assay with Torsin-1A (Homo sapiens) [7]; 0.309 with Torsin-1A (Homo sapiens) [8]; 0.522 in assay [9]. Besides, the composite z-score in assay [11] is 0.166. The z-score is -1.7 (inactive) in assay [2]; -0.323 (inactive) in assay [3]; 2 (inactive) in assay [4]; 2.36 (inactive) in [10]; -0.0452 (inactive) in [12]; -0.698 (inactive) in assay [13]. In addition, the z-score in assay [14] was 0.422 (inactive); in assay [15], -1.7 (inactive); in [16], 0.716; in assay [17] it was 0.575 (inactive); in assay [18], 0.625 (inactive); in assay [19], 0.339.

Turning to `C[N+](C)(C)CCCC[C@@H]1NC(=O)[C@H]2C[C@@H](C(=O)NCc3ccc(F)cc3)[C@@H](c3cccc(OCCO)c3)N2C1=O`, the composite z-score in assay [1] was 0.141; in assay [5], -0.326; in [6], -0.0963; with Torsin-1A (Homo sapiens) [7], 0.55; with Torsin-1A (Homo sapiens) [8], 1.07; in [9], 1.4. In assay [11], this molecule registered a composite z-score of -0.0536. The z-score in assay [2] is -0.533 (inactive); in assay [3] it was 1.23 (inactive); in [4] it was -0.396 (inactive); in assay [10] it was 0.923 (inactive); in assay [12], 2.46 (inactive); in assay [13] it was -1.3 (inactive). In addition, the z-score in [14] was -5.77 (inactive); in [15], -2.37 (inactive); in assay [16], 0.123; in [17] it was 0.999 (inactive); in assay [18], 0.834 (inactive); in [19], 1.53.
